Values joined by “and” are separate entries in the source; they are usually repeats but may differ in a detail not shown here. Identical values can stand only once. Records with an inconclusive call do not appear. Active and inactive are the calls of the source. The call rests on the fitted dose curve; in most records, active means well fitted curve in the direction sought with a large enough effect; inconclusive means small, poorly fitted or top-dose-only effect, or another doubt; inactive means no such curve, though single readings can be large; an effect the other way counts as inactive or inconclusive.

A short description of assay [1]: Primary qHTS for inhibitors of nuclear receptor binding SET domain protein 2 (NSD2) in an isogenic RCH-ACV NSD2 p.E1099K mutant (9B) (AID 1645876).
The nature of assay [2]: Primary qHTS for inhibitors of nuclear receptor binding SET domain protein 2 (NSD2) in an RCH-ACV wild type WT cells (2C) (AID 1645877). Background: qHTS replaces the single test concentration by a dilution series.
Further: nearly all actives have a fitted effect of over 70% in size.
Potency means the concentration at half of the fitted maximal effect.

In the case of `CCn1nc(C2CCN(C(=O)CCO)CC2)nc1-c1cnc(N)c(-c2nnc(C(C)(C)C)o2)n1`, the Potency is 164 nM (active) and 296 nM (active) in assay [1]; 64.9 nM (active) and 263 nM (active) in assay [2].
As for `C=C1C(=O)O[C@@H]2C[C@H](C)[C@@H]3CC(=O)[C@H](O)[C@@]3(C)C[C@H]12`, the values for the Potency in assay [1] and in assay [2] were 20.5 µM (active) and 10.3 µM (active), respectively.
The like results for `C=C1C(=O)O[C@@H]2/C=C(\C)CC/C=C(\C)CC[C@@H]12` were, in that order, 14.5 µM (active) and 7.28 µM (active).
The like results for `CC#CCn1c(N2CCCC(N)C2)nc2c1c(=O)n(Cc1nc(C)c3ccccc3n1)c(=O)n2C` (stereo not given) were, in that order, “inactive” and “inactive”.
For `NC(=O)c1ccccc1Nc1ccnc(Nc2cccc(O)c2)n1`, the Potency in assay [1] is 0.742 µM (active); in assay [2], 0.833 µM (active).
For `Cc1noc(C)c1-c1cc(O)cc(C(O)c2ccccc2)c1` (stereo not given) the same measures were 0.916 µM (active) and 1.03 µM (active).
Turning to `CC(C)Oc1ccc(-c2cnc3c(-c4ccnc5ccccc45)cnn3c2)cc1`, the Potency entry in assay [1] and in assay [2] was “inactive” in each case.
For `C[C@@H]1O[C@@H](O[C@H]2[C@@H](OC(=O)[C@]34CCC(C)(C)CC3C3=CCC5[C@@]6(C)C[C@H](O)[C@H](O[C@@H]7O[C@H](CO)[C@@H](O)[C@H](O)[C@H]7O[C@@H]7OC[C@@H](O)[C@H](O)[C@H]7O)[C@@](C)(C(=O)O)C6CC[C@@]5(C)[C@]3(C)CC4)OC[C@H](O)[C@@H]2O)[C@H](O)[C@H](O)[C@H]1O[C@@H]1OC[C@@H](O)[C@H](O)[C@H]1O` (stereo not given in full), the Potency was 1.54 µM (active) in assay [1] and 2.18 µM (active) in assay [2].
Regarding `CC(C)=CCC/C(C)=C/COCC1OC(n2ccc(=O)[nH]c2=O)C(O)C1O` (stereo not given), the Potency in assay [1] is 4.01 µM (active); in assay [2] it was 2.01 µM (active).
As to `CS(=O)(=O)Nc1cc2occ(NC=O)c(=O)c2cc1Oc1ccccc1`, the Potency entry in assay [1] and in assay [2] was “inactive” each time.
On to `CCC(C)C(=O)O[C@H]1[C@@H](OC(=O)c2ccoc2)C[C@](C)(O)[C@]23OC(C)(C)[C@H](C[C@H](OC(=O)c4ccoc4)[C@]12COC(C)=O)[C@H]3OC(C)=O` (stereo not given in full), for which the Potency result in assay [1] and in assay [2] was “inactive” in each case.
As for `Cn1cc(-c2ccc(F)c(C(F)(F)F)c2)nc1C1CCN(c2ncnc3[nH]ncc23)CC1`, the Potency entry in assay [1] and in assay [2] was “inactive” throughout.
For `COc1cc(O)c2c(c1)/C=C/C[C@H](O)[C@H](O)C(=O)/C=C\C[C@H](C)OC2=O`, the Potency in assay [1] is 2.06 µM (active) and 2.58 µM (active); in assay [2], 1.46 µM (active) and 1.83 µM (active).
With `C=C1C(=O)O[C@@H]2[C@H]1CC(=O)[C@H](C)[C@@](O)(C(=O)/C=C/C)[C@H]2OC(=O)C(C)CC` (stereo not given in full), the Potency was 1.27 µM (active) in assay [1] and 0.45 µM (active) in assay [2].
For the compound `CC(C)(CNC(=O)c1cccc(-c2noc(C(F)(F)F)n2)c1)c1coc(-c2ccccc2)n1`, the Potency in assay [1] was 20.9 µM (active); in assay [2] it was 23.5 µM (active).
Consider `NS(=O)(=O)c1ccc(NC(=O)Nc2ccc(F)cc2)cc1`, for which the Potency result in assay [1] and in assay [2] was “inactive” throughout.
As for `C=C1C(=O)O[C@@H]2/C=C(\C)CC/C=C(/C=O)[C@H](OC)[C@@H](OC(=O)C(C)C)[C@@H]12`, the Potency in assay [1] is 8.01 µM (active); in assay [2], 3.19 µM (active).
For `CC[C@@H](C)Nc1cc(C(=O)NC2CC3CCC(C2)N3c2ccc(C(=O)C3CC3)cn2)c(C)cc1C(N)=O` (stereo not given in full), the Potency in assay [1] is 0.118 µM (active); in assay [2], 0.132 µM (active).
On to `CC1(C)CC[C@]23CO[C@@]4(CCC5[C@@]6(C)CC[C@H](O[C@@H]7OC[C@H](O[C@@H]8O[C@H](CO)[C@@H](O)[C@H](O)[C@H]8O[C@@H]8OC[C@@H](O)[C@H](O)[C@H]8O)[C@H](O)[C@H]7O[C@@H]7O[C@H](CO)[C@@H](O)[C@H](O)[C@H]7O)[C@@](C)(CO)C6CC[C@@]5(C)[C@]4(C)C[C@H]2O)[C@@H]3C1` (stereo not given in full), for which the Potency in assay [1] is 1.54 µM (active); in assay [2], 2.75 µM (active).
On to `N#Cc1ccnc(Nc2cc(C3CCN(C4COC4)CC3)cc(N3CCC(F)(F)C3)n2)c1`, for which the Potency was 2.91 µM (active) and 934 nM (active) in assay [1]; 2.59 µM (active) and 525 nM (active) in assay [2].
Turning to `C=CCNC1=C2C[C@@H](C)C[C@H](OC)[C@H](O)[C@@H](C)/C=C(\C)[C@H](OC(N)=O)[C@@H](OC)/C=C\C=C(/C)C(=O)NC(=CC1=O)C2=O`, the Potency in assay [1] was 3.32 µM (active); in assay [2], 2.63 µM (active).
As to `CN(CC1COCCO1)S(=O)(=O)Nc1ccc2ccc3ncc(-c4cnn(C)c4)cc3c(=O)c2c1` (stereo not given), the Potency in assay [1] was 5.15 µM (active); in assay [2], 9.16 µM (active).
Take `C=C[C@]1(C)C[C@H](O)[C@H]2C(=C)C(=O)O[C@@H]2[C@H]1C(=C)CO`: the results for the Potency in assay [1] and in assay [2] were 18.3 µM (active) and 14.5 µM (active), respectively.
For `Cc1c(C2=CCN(C(=O)N(C)C(C)C)CC2)nnn1-c1cccnc1F`, the Potency entry in assay [1] and in assay [2] was “inactive” throughout.
Regarding `O=C(Nc1ccc(Cl)cc1)c1ccccc1NCc1ccncc1`, the Potency in assay [1] is 10.3 µM (active); in assay [2], 18.3 µM (active).
For `CN1C(=O)c2sccc2N(C)c2nc(Nc3ccc(S(N)(=O)=O)cc3)ncc21` the same measures were 1.05 µM (active) and 0.59 µM (active).
For `O=c1cc(NCCCN[C@@H]2CCOc3c(Br)cc(Br)cc32)[nH]c2ccsc12` the same measures were 20.5 µM (active) and 20.5 µM (active).
The like results for `CN(C)CCC(CSc1ccccc1)Nc1ccc(S(=O)(=O)NC(=O)c2ccc(N3CCN(Cc4ccccc4-c4ccc(Cl)cc4)CC3)cc2)cc1[N+](=O)[O-]` (stereo not given) were, in that order, 0.916 µM (active) and 0.515 µM (active).
Consider `O=C(NO)c1ccc(CC(=O)N(CCO)c2ccccc2)cc1`, for which the Potency in assay [1] was 16.3 µM (active); in assay [2], 14.5 µM (active).
For `c1ccc(-c2ccc(CNc3nc(-c4ccccn4)nnc3-c3ccccc3)cc2)cc1` the same measures were 2.95 µM (active) and 2.95 µM (active).
For `Nc1c(S(=O)(=O)c2ccccc2)c2nc3ccccc3nc2n1-c1ccc(F)cc1`, the Potency entry in assay [1] and in assay [2] was “inactive” each time.
As to `C/C1=C\[C@@H](C)C[C@@H](C)[C@@H](Cc2cnco2)OC(=O)/C(C)=C/[C@@H](C)C[C@@H](C)[C@@H](Cc2cnco2)OC1=O`, the results for the Potency in assay [1] and in assay [2] were 1.78 µM (active) and 3.17 µM (active), respectively.
For `O=C(NCC1CCN(Cc2cccc(Cl)c2)CC1)[C@@H]1CCCN(c2ncnc3c2nc2n3CCCC2)C1`, the Potency entry in assay [1] and in assay [2] was “inactive” in each case.
As to `COc1cc2nc(N3CCN(C(=O)c4ccco4)C4CCCCC43)nc(N)c2cc1OC` (stereo not given), the Potency in assay [1] is 2.3 µM (active); in assay [2], 3.65 µM (active).
Turning to `CCN1CCN(Cc2ccc(NC(=O)c3ccc(C)c(Oc4ccnc5[nH]ccc45)c3)cc2C(F)(F)F)CC1`, the Potency in assay [1] and in assay [2] was 0.713 µM (active) throughout.
On to `Nc1nc2c(ncn2C2OC3COP(=O)(O)OC3C2O)c(=O)[nH]1` (stereo not given), for which the Potency entry in assay [1] and in assay [2] was “inactive” each time.
With `CC(C)C(C)C(O)C1CC23CC(=O)C4(O)C(=C2CCC3C1C)C=CC1(O)CC(O)CCC14C` (stereo not given), the Potency entry in assay [1] and in assay [2] was “inactive” each time.
In the case of `CN1CCN(C2CCN(C(=O)Nc3cc(Oc4ccc(NC(=O)C5(C(=O)Nc6ccc(F)cc6)CC5)c(F)c4)ccn3)CC2)CC1`, the Potency in assay [1] is 6.49 µM (active) and 11.8 µM (active); in assay [2] it was 7.28 µM (active) and 10.5 µM (active).
As to `Cc1nc(NC(=O)N2CCC[C@H]2C(N)=O)sc1-c1ccnc(C(C)(C)C(F)(F)F)c1`, the Potency in assay [1] is 1.63 µM (active) and 2.63 µM (active); in assay [2], 1.63 µM (active) and 2.95 µM (active).
As to `C[C@H](Oc1cc(-c2cnn(C3CCNCC3)c2)cnc1N)c1c(Cl)ccc(F)c1Cl`, the Potency in assay [1] was 11.5 µM (active); in assay [2], 12.9 µM (active).
Turning to `O=C(Nc1ccccc1Cl)c1cnc2ccc(C3CCNCC3)cn12`, the Potency in assay [1] was 1.29 µM (active); in assay [2], 2.3 µM (active).
For `Cn1ncnc1[C@H]1c2n[nH]c(=O)c3cc(F)cc(c23)N[C@@H]1c1ccc(F)cc1`, the Potency in assay [1] is 200 nM (active) and 148 nM (active); in assay [2], 28.2 nM (active) and 66.1 nM (active).
For the compound `CC(=O)C1=C(O)C=C2Oc3c(C(C)=O)c(O)c(C)c(O)c3[C@]2(C)C1=O`, the Potency result in assay [1] and in assay [2] was “inactive” throughout.
For the compound `N[C@@H]1c2cccnc2[C@H](OC(=O)N2CCC(n3c(=O)[nH]c4ncccc43)CC2)CC[C@H]1c1cccc(F)c1F`, the Potency entry in assay [1] and in assay [2] was “inactive” throughout.
For the compound `CC1(C)CCCC2(C)C1C(OC(=O)/C=C/C=C/C=O)C=C1COC(=O)C12O` (stereo not given), the Potency is 7.09 µM (active) in assay [1] and 3.55 µM (active) in assay [2].
For `CO[C@@H]1CC(OC2CCC3(C)C(CCC45CCC(C6=CC(=O)OC6)C(C)(CCC43)C5=O)C2)O[C@H](C)[C@@H]1O[C@@H]1O[C@H](CO[C@@H]2O[C@H](CO)[C@@H](O)[C@H](O)[C@H]2O)[C@@H](O)[C@H](O)[C@H]1O` (stereo not given in full) the same measures were 1.73 µM (active) and 3.46 µM (active).
Turning to `CN1CCN(c2ccc(OC(F)(F)F)c(Nc3ncc4c(n3)-c3c(c(C(N)=O)nn3CCO)CC4)c2)CC1`, the Potency is 57.8 nM (active) and 118 nM (active) in assay [1]; 72.8 nM (active) and 132 nM (active) in assay [2].
`CN1CCN(S(=O)(=O)c2ccc(-c3cnc(N)c(C(=O)Nc4cccnc4)n3)cc2)CC1`: the Potency in assay [1] and in assay [2] was 0.317 µM (active) each time.
As for `CCCCCCCCn1cc(CN(CC)CC)c2cc(-c3cnc(N)nc3)ccc21`, the Potency is 4.09 µM (active) in assay [1] and 3.25 µM (active) in assay [2].
For `O=C1Cc2c([nH]c3ccc(Br)cc23)-c2ncccc2N1`, the values for the Potency in assay [1] and in assay [2] were 2.9 µM (active) and 2.58 µM (active), respectively.
For `COc1cc(C(C)=O)c(OC)c2c1OC(C)(C)C=C2` the same measures were “inactive” and “inactive”.
For `C/C(=C\CCC(C)C1=CCC2(C)OC3=C(CC12)C(=O)C(O)CC3)CO` (stereo not given) the same measures were “inactive” and “inactive”.
For `C=C1C(=O)O[C@@H]2C[C@]3(C)[C@@H](CCC(C)O)[C@@H]3C[C@H]12` (stereo not given in full) the same measures were 18.3 µM (active) and 14.5 µM (active).
Consider `CC(=O)C=C=C1C(C)(C)CC(O)CC1(C)O[C@@H]1O[C@H](CO[C@H]2OC[C@](O)(CO)[C@H]2O)[C@@H](O)[C@H](O)[C@H]1O` (stereo not given in full), for which the Potency entry in assay [1] and in assay [2] was “inactive” in each case.
Consider `COC(=O)C[C@H]1[C@]2(C)C3=C(C)[C@H](c4ccoc4)C[C@H]3O[C@@H]2[C@H](O)C2[C@](C)(C(=O)OC)C=CC(=O)[C@@]21C` (stereo not given in full), for which the Potency entry in assay [1] and in assay [2] was “inactive” throughout.
